# The full ranking holds about 18,000 sequences; the median of “log2 normalized intensity” is about 0.36, and the highest 2% start at about 7.3. For the sample, the highest values were picked, then their nearest neighbours and some sequences at random.
# Biological target: T1, HNF4alpha8 (COS-7 nuclear extract) (Homo sapiens, UniProt P41235-5 1-452)
# T1 sequence: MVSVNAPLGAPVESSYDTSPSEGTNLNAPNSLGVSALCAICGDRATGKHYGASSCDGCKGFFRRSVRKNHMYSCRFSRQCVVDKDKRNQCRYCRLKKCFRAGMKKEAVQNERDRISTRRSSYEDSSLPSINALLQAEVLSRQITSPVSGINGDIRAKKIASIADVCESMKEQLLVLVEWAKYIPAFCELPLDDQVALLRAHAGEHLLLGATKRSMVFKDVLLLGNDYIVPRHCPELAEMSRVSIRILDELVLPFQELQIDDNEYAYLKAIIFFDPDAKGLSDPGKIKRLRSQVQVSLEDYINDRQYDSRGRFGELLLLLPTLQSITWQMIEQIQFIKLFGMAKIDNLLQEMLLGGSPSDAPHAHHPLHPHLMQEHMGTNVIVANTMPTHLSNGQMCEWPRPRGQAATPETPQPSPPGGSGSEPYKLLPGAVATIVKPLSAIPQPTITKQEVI
# Assay: protein-binding microarray; COS-7 nuclear extract on double-stranded Agilent 4x180k PBM; binding buffer, salt, pH and temperature not given in the material; high values mean tight binding
# Details: chain copies: 2; label: 3' end of strand 1 on the slide; dsDNA, one strand shown
# Summary of the method: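 Binding signal was defined as the normalized, background-corrected gProcessedSignal reported by Agilent software. It came from nuclear extracts of COS-7 cells transiently transfected with a human HNF4α isoform expression vector, applied to a custom Agilent SurePrint G3 4x180k array. That array held ~44,000 test sequences in quadruplicate as double-stranded ~60-nt oligonucleotides, and bound HNF4α was imaged at 2-µm resolution on an Agilent G2565CA scanner.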
row,Sequence,binding signal [log2 normalized intensity]
1,GCACTGATAAGCGTATTTCAACCTTTGATCGCCTAGGGAGATTAGAGTATCGGTCGA,8.45
2,CTAGTTAAGTCACTGGGCTGATGACCTTTGGCCTAGGGAGATTAGAGTATCGGTCGA,6.81
3,CCAATTCACAGAACTCCCTAAGTGGCCTCAGCCTAGGGAGATTAGAGTATCGGTCGA,0.0537
4,AGTGTAAGGACATTGCCCCCTATGTAAAGGGCCTAGGGAGATTAGAGTATCGGTCGA,4.09
5,AAAGCCATCAGCACTGGTTCAAAGTGTAGCGCCTAGGGAGATTAGAGTATCGGTCGA,1.25
6,GTCACTGCTCAAAAACACTCAGTTAATTATGCCTAGGGAGATTAGAGTATCGGTCGA,-0.0424
7,TACTTTGGACTGGGGACCTGGTCTGAGATAGCCTAGGGAGATTAGAGTATCGGTCGA,1.25
8,TATGCTCTCTCTCCACCTGGAGGGACTTTGGCCTAGGGAGATTAGAGTATCGGTCGA,3.06
9,ATTTATCAAGATGAACTTTGACCCACCTACGCCTAGGGAGATTAGAGTATCGGTCGA,8.8
10,CCTTGGGTCTGTAATCTCACAACTCAGAAGGCCTAGGGAGATTAGAGTATCGGTCGA,-0.129
11,TCTGCTTGCCATTAATGAAAACTGCACTTCGCCTAGGGAGATTAGAGTATCGGTCGA,2.38
12,GTCCCAGGGCAAAGGTCACCAGCTAAGCTGGCCTAGGGAGATTAGAGTATCGGTCGA,6.21
13,TAGACATAGGTTATAAACTTGTTTGGGATTGCCTAGGGAGATTAGAGTATCGGTCGA,0.308
14,CCTATGGTATGTATGGAATGTCACTTTCTGGCCTAGGGAGATTAGAGTATCGGTCGA,1.79
15,GTTCTATGGGATGACCTTTGAGCAATAGGAGCCTAGGGAGATTAGAGTATCGGTCGA,6.05
16,CTGAGACAACACTCAGGATACCTAAGCCCCGCCTAGGGAGATTAGAGTATCGGTCGA,1.33
17,AGTTATATCTTACCTCCTTCTCCCCCATGCGCCTAGGGAGATTAGAGTATCGGTCGA,4.73
18,CATAGCAAGAGTGACCTTTGCTCCAGTTCCGCCTAGGGAGATTAGAGTATCGGTCGA,8.19
19,GGACTTTGGCCTTACTTGGCCTGTTTGCTGGCCTAGGGAGATTAGAGTATCGGTCGA,5.89
20,CTTTAACGACCTTTGGACTTGAATTATCCTGCCTAGGGAGATTAGAGTATCGGTCGA,8.83
21,GTCCATCACCTGGCTCTGAAAAACAAAATGGCCTAGGGAGATTAGAGTATCGGTCGA,-0.567
22,GCCAGAACTGAGCCCTGGTTTATCTGTTGTGCCTAGGGAGATTAGAGTATCGGTCGA,0.861
23,TTTGGAATTTGACCTCATTTGCTCCCAGTGGCCTAGGGAGATTAGAGTATCGGTCGA,4.58
24,AGTCCAAAGGTCTGAGAACCAAGAGAGCCAGCCTAGGGAGATTAGAGTATCGGTCGA,1.62
25,CTGTCGTCCCAGGGCAAAGGTCACCAGCTAGCCTAGGGAGATTAGAGTATCGGTCGA,7.57
26,ATCTCCAAACGAGACTTTGGACTTTGGACTGCCTAGGGAGATTAGAGTATCGGTCGA,11.9
27,TGCCATGATAAGCAGTGTGGACTTTTTCCTGCCTAGGGAGATTAGAGTATCGGTCGA,3.69

row,Sequence,binding signal [log2 normalized intensity]
1,GGGGAAATGACCTTTGTCCAGCTGTGCCGAGCCTAGGGAGATTAGAGTATCGGTCGA,7.01
2,CATATCTGGAATTTCAAAGGGAGCATATGTGCCTAGGGAGATTAGAGTATCGGTCGA,1.31
3,CAAAGCATAGCAAGAGTGACCTTTGCTCCAGCCTAGGGAGATTAGAGTATCGGTCGA,9
4,CCTTGACCCTTCCTCCCATTTGCTGCTCTAGCCTAGGGAGATTAGAGTATCGGTCGA,1.81
5,TTCAGCCGCTTTGAGGTCAATGGTAGAAAAGCCTAGGGAGATTAGAGTATCGGTCGA,1.85
6,AGCTCGCTCAGCTGGTTGCCCCTTTGACCCGCCTAGGGAGATTAGAGTATCGGTCGA,8.48
7,CAAATGAATAATCCCCTCCTGGACTTTGGTGCCTAGGGAGATTAGAGTATCGGTCGA,5.55
8,GGTGAGTCTTTGCCCCTGGACTTTGAATTTGCCTAGGGAGATTAGAGTATCGGTCGA,5.75
9,CTTTTCTGCTTTTGGAATTTGACCTCATTTGCCTAGGGAGATTAGAGTATCGGTCGA,7.55
10,AAAAAATGGGCAAAGGACAATAATGAATAAGCCTAGGGAGATTAGAGTATCGGTCGA,-0.651
11,TGGGCCCACAGATGATCAAAGGTCAGTCTTGCCTAGGGAGATTAGAGTATCGGTCGA,7.25
12,GGACTTTGAACCTTGGGTCTGTAATCTCACGCCTAGGGAGATTAGAGTATCGGTCGA,7.84
13,CTTCGCTGGAATGTCACAGGGATTACGATCGCCTAGGGAGATTAGAGTATCGGTCGA,0.569
14,AGGGCAAAGGTCACCAGCTAAGCTGTTACTGCCTAGGGAGATTAGAGTATCGGTCGA,5.83
15,TTTTTGAGATGGAATCTTGCCCTGTCGCCCGCCTAGGGAGATTAGAGTATCGGTCGA,3.19
16,GATACAACGGTTCAAAGGACAGACTTTGGAGCCTAGGGAGATTAGAGTATCGGTCGA,4.08
17,TCCTGAGTGATTGTAGTGTCATTGTTATTTGCCTAGGGAGATTAGAGTATCGGTCGA,1.98
18,GAATTCTTGACTTTGGACTTTCAAAAGTTAGCCTAGGGAGATTAGAGTATCGGTCGA,5.14
19,GGACCTGAGGCTTTTGAGTCAATAATGGACGCCTAGGGAGATTAGAGTATCGGTCGA,1.38
20,CCTGCACACCTGCCTTTGATCAGGGACCTTGCCTAGGGAGATTAGAGTATCGGTCGA,1.97
21,GCAAGCTTGACCTTTGATCCAGGCTCAGTGGCCTAGGGAGATTAGAGTATCGGTCGA,8.22
22,AGAGCAGGAATTCTGATCTTTGACCTCTCCGCCTAGGGAGATTAGAGTATCGGTCGA,8.08
23,CCCCTCCCCCAAGGCATGGGACCTTTGCCCGCCTAGGGAGATTAGAGTATCGGTCGA,7.34
24,ATTGACATTTGGGGTCAGATAATTCTTTGCGCCTAGGGAGATTAGAGTATCGGTCGA,2.42
25,CCTCTTTGAGTCTGGTGTTCTCTTGGCCAAGCCTAGGGAGATTAGAGTATCGGTCGA,1.63
26,ATGTTAGTCTTGAGTCCCAAAGTCCAAAGGGCCTAGGGAGATTAGAGTATCGGTCGA,6.25
27,AAGAGACTTTGCCCTTTTTTTCTCTCCCCTGCCTAGGGAGATTAGAGTATCGGTCGA,3.92

# Reference: paper PMC10726135, “HNF4α isoforms regulate the circadian balance between carbohydrate and lipid metabolism in the liver”
